Experimental data as given in PubChem BioAssay (NCATS).
Results filed as inconclusive are left out. The source made the active and inactive calls. The call rests on the fitted dose curve; in most records, active means well fitted curve in the direction sought with a large enough effect; inconclusive means small, poorly fitted or top-dose-only effect, or another doubt; inactive means no such curve, though single readings can be large; an effect the other way counts as inactive or inconclusive.

Legend:
[1] = tested on: Zika virus NS2B-NS3 protease (linked construct); experiment: Primary screen NINDS Rhodamine qHTS for Zika virus inhibitors (AID 1347160); further: nearly all actives have a fitted effect of over 55% in size
Summary of the method: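 Percent inhibition, normalized to uninhibited and enzyme-free controls, is fitted to a 4-parameter Hill equation. Fluorescence change comes from a 15-min cleavage of 1.5 microM bis-peptide Rhodamine110 substrate by 25 nM linked NS2B-NS3 at room temperature.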

[2] = HPAF-II Cancer Cell Toxicity qHTS against the NCATS CANVASS Library (AID 1347346); further: series mostly up to about 38 µM; nearly all actives have a fitted effect of over 55% in size
Summary of the method: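 Luminescence from CellTiter-Glo, added after 72 h compound exposure and a 15 min room-temperature incubation, served as the viability readout. HPAF-II cells (1000/well) received an 11-point concentration series.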

[3] = OV-SAHO Cancer Cell Toxicity qHTS against the NCATS CANVASS Library (AID 1347348); further: potency means the concentration at half of the fitted maximal effect; nearly all actives have a fitted effect of over 55% in size
Summary of the method: (§1)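 1000 cells/well seeded and rested 4 h at 37 °C before pin transfer of compounds in an 11-pnt series. Exposure 72 h at 37 °C/5% CO2; viability by CellTiter-Glo luminescence after 15 min at room temperature.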

[4] = SW1088 Cancer Cell Toxicity qHTS against the NCATS CANVASS Library (AID 1347350); further: nearly all actives have a fitted effect of over 75% in size
Summary of the method: as §1

[5] = U-118MG Cancer Cell Toxicity qHTS against the NCATS CANVASS Library (AID 1347351); further: series mostly up to about 38 µM
Summary of the method: as §1

[6] = A2780 Cisplatin Sensitive Ovarian Cancer Cell Toxicity qHTS against the NCATS CANVASS Library (AID 1347353); further: nearly all actives have a fitted effect of over 60% in size
Summary of the method: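 Luminescent ATP content (ATPLite, 10 min at room temperature) served as the read-out after cells had been exposed to compounds for 72 hours at 37 °C. Dosing followed an 11-point concentration series.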

[7] = HEK-293 Cancer Cell Toxicity qHTS against the NCATS CANVASS Library (AID 1347355); further: series mostly up to about 46 µM; nearly all actives have a fitted effect of over 65% in size
Summary of the method: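 Luminescent ATP read-out (CellTiter-Glo, 15min at room temperature) measures survival after cells face an 11-point compound series for 72 hours at 37 degrees C/5% CO2.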

[8] = HEK293 18hr Apoptosis Induction qHTS against the NCATS CANVASS Library (AID 1347357)
Summary of the method: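 HEK293 cells (500 per well, DMEM with 10% FBS) were treated with natural products, incubated 18 hours at 37 degrees C, then caspase-3/7 activity was read by Caspase-Glo luminescence after 15 min at room temperature.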

[9] = HPAF-II 12hr Apoptosis Induction qHTS against the NCATS CANVASS Library (AID 1347358)
Summary of the method: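 500 HPAF-II cells/well; cmpds 11-pt; 12 hr, 37 degrees C/5% CO2; Caspase-Glo 3/7 added, 15 min RT dark; luminescence read. Doxorubicin titration as control.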

[10] = HEK293 24hr Apoptosis Induction qHTS against the NCATS CANVASS Library (AID 1347359)
Summary of the method: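 HEK293 cells, 500 per well, exposed to an 11-point compound series for 24 hours at 37 degrees C. Caspase 3/7 activity read by Caspase-Glo luminescence (DEVD substrate) after 15 min at room temperature.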

[11] = HPAF-II 18hr Apoptosis Induction qHTS against the NCATS CANVASS Library (AID 1347360)
Summary of the method: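 HPAF-II cells (500/well, DMEM + 10% FBS) were exposed to compounds for 18 hours at 37 degrees C. Caspase-3/7 activity was then read by Caspase-Glo 3/7 luminescence after 15 min at room temperature.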

[12] = HEK293 12hr Apoptosis Induction qHTS against the NCATS CANVASS Library (AID 1347361)
Summary of the method: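 Read-out: Caspase-Glo 3/7 luminescence (DEVD substrate), 15 min RT. Preceded by 12 h compound exposure of HEK293, 500 cells/well, 11-pt qHTS titration; doxorubicin titration as control.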

[13] = tested on: NAD(P)H diaphorase (Clostridium kluyveri); experiment: Diaphorse counterscreen qHTS: Assay Interference Panel against the NCATS CANVASS Library (AID 1347362)
Summary of the method: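 Clostridium kluyveri diaphorase in PBS + 0.01% Tween-20 preincubated 15 min with compounds. Resazurin and NADH then added for 5 min at room temperature in the dark; resorufin fluorescence read (ex 525, em 598).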

[14] = biological target: Luciferin 4-monooxygenase (Photinus pyralis) (UniProt P08659); experiment: Firefly luciferase counterscreen qHTS: Assay Interference Panel against the NCATS CANVASS Library (AID 1347363); further: series mostly up to about 57 µM
Summary of the method: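 Purified P. pyralis luciferase (0.04 ug/mL, 4x reagent) added to Tris-acetate buffer with 0.013 mM D-luciferin, 0.013 mM ATP and 13.3 mM Mg-acetate; compounds preincubated 15 min, then luminescence read after 5 min, RT.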

[15] = KB-8-5-11 Cancer Cell Toxicity qHTS against the NCATS CANVASS Library (AID 1347364); further: series mostly up to about 46 µM; nearly all actives have a fitted effect of over 75% in size
Summary of the method: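 Plate 500 KB-8-5-11 cells per well in DMEM + 10% FBS, add compounds by pin transfer, incubate 72 hr at 37C. Add CellTiter-Glo, wait 10 minutes at room temperature, read luminescence.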

[16] = SDT Cancer Cell Toxicity qHTS against the NCATS CANVASS Library (AID 1347365);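 further: SDT canine glioma cells 500 per well in 1536 well plates; series mostly up to about 46 µM; nearly all actives have a fitted effect of over 60% in size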
Summary of the method: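 qHTS, SDT dog glioma line, 500 cells/well; cpds 11 pts; 72 hr, 37C, 5% CO2; CellTiterGlo ATP luminescence.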

[17] = KB-3-1 Cancer Cell Toxicity qHTS against the NCATS CANVASS Library (AID 1347366); further: series mostly up to about 46 µM; nearly all actives have a fitted effect of over 75% in size
Summary of the method: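 KB-3-1 cells (500 cells/well) in DMEM + 10% FBS were treated with compounds for 72 hr at 37C, 5% CO2. Viability was read as CellTiter-Glo luminescence after 10 minutes at room temperature.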

[18] = qHTS for ATAD5 Agonist screened against the NCATS CANVASS Library (AID 1347367);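 further: luciferase reporter driven by ATAD5 which rises upon DNA damage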
Summary of the method: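 HEK293T cells stably carrying an ATAD5-controlled luciferase reporter (2000 cells/well) attached for 5 hr, then received compounds in an 11-point series for 16hr at 37C. Luminescence was read after a 30 min room-temperature reagent step.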

[19] = G06 Cancer Cell Toxicity qHTS against the NCATS CANVASS Library (AID 1347368); further: series mostly up to about 46 µM; nearly all actives have a fitted effect of over 60% in size
Summary of the method: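 Dog G06 glioma line, 500 cells/well; cpds pin-transferred, 11-pt; 72 hr, 37C/5% CO2; CellTiterGlo luminescence (ATP) endpoint.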

[20] = MCF7 Cancer Cell Toxicity qHTS against the NCATS CANVASS Library (AID 1347369)
Summary of the method: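 MCF7, 500 cells/well; cpds 11-pt qHTS; 72 hr, 37C/5% CO2; CellTiterGlo ATP luminescence.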

[21] = qHTS for ATAD5 Antagonist screened against the NCATS CANVASS Library (AID 1347370);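 further: HEK293T cells carrying an ATAD5 luciferase reporter co-treated with 10 µM 5-fluorouridine; series mostly up to about 46 µM; nearly all actives have a fitted effect of over 65% in size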
Summary of the method: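 HEK293T cells with stably integrated ATAD5-luciferase reporter, 2000/well, 5 h attachment; compounds plus 10 µM 5-fluorouridine, 16 h at 37 °C. Luciferase luminescence read, with CellTiter-Fluor viability read first.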

[22] = J3T Cancer Cell Toxicity qHTS against the NCATS CANVASS Library (AID 1347371);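 further: J3T is a canine glioma cancer cell line seeded at 500 cells per well; series mostly up to about 46 µM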
Summary of the method: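 Cells plated at 500 per well, compounds pin-transferred, plates incubated 72 hr at 37C, then CellTiterGlo added and luminescence read to measure ATP content.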

[23] = biological target: Nuclear receptor subfamily 1 group I member 3 (Homo sapiens) (UniProt Q14994); experiment: qHTS for Constitutive Androstane Receptor (CAR) Antagonist screened against the NCATS CANVASS Library (AID 1347372);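 further: cells stimulated with 50 nM CITCO agonist so inhibition reflects antagonism; series mostly up to about 46 µM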
Summary of the method: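 HepG2 cells stably carrying hCAR and CYP2B6-2.2kb luciferase reporter, 2500 cells/well, compound with 50 nM CITCO agonist for 24hr at 37C. ONE-Glo luminescence measured CAR activity; CellTiter-Fluor read viability.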

[24] = qHTS for Hypoxia signaling pathway (HIF-1) antagonists against the NCATS CANVASS Library (AID 1347374);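 further: HRE-bla ME-180 cells stimulated with cobalt chloride to stabilize HIF-1alpha; series mostly up to about 38 µM; nearly all actives have a fitted effect of over 60% in size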
Summary of the method: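 HRE-bla ME-180 cells in medium with 0.5% dialyzed FBS received compounds (11-point series) plus CoCl2 (60 uM addition stock) for 17 hrs at 37C. Beta-lactamase activity read with CCF4 (405 nm ex, 460/530 nm em); CellTiter-Glo viability measured in same wells.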

[25] = qHTS for Hypoxia signaling pathway (HIF-1) agonists against the NCATS CANVASS Library (AID 1347375)
Summary of the method: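 ME-180 HRE-bla reporter cells; 2,000/well, 0.5% dialyzed FBS; cpd added after 5 h, 17 h 37C/5% CO2; CCF4-AM 2 h RT; FRET 460/530 nm; CellTiter-Glo viability same wells, 30 min.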

[26] = 10-beta competent E. coli microbial cell viability qHTS against the NCATS CANVASS Library (AID 1347376); further: series mostly up to about 46 µM
Summary of the method: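 E. coli 10-beta, 0.2 OD; cpds 11-pt; o/n 37C, 5% CO2; BacTiter-Glo 20 min RT; luminescence (ATP) = viable cells. Daunomycin ctrl.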

[27] = DH5-alpha competent E. coli microbial cell viability qHTS against the NCATS CANVASS Library (AID 1347377); details: outcome: dose series up to 46.1 µM unless noted
Summary of the method: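 qHTS, 11-pt; E. coli DH5-alpha, 0.2 OD; o/n 37C/5% CO2; BacTiter-Glo, 20 min RT; luminescence.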

[28] = qHTS for H2AX Agonists against the NCATS CANVASS Library (AID 1347378)
Summary of the method: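 CHO-K1 cells were plated overnight at 37C, then exposed to compounds (concentration series, 0.76% DMSO final) for 3 hr at 37C. Lysates received Eu-cryptate anti-pH2AX (S139) and d2 anti-H2AX antibodies; after 24 hr at room temperature, TR-FRET 665/620 nm ratio was read.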

[29] = qHTS for Inflammasome Signaling Inhibitors: IL-1-beta AlphaLISA screen against the NCATS CANVASS Library (AID 1347379);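 further: human THP-1 cells primed with LPS then triggered with ATP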
Summary of the method: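 THP-1 cells pretreated 1 hr with compound (up to 57.5 uM final), then stimulated with LPS (250 ng/mL final) and ATP (1.25 mM final). Secreted IL-1B measured by AlphaLISA after 16 hr; glyburide as positive control.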

[30] = Inflammasome Signaling qHTS Counterscreen: IL-1-beta AlphaLISA counterscreen against the NCATS CANVASS Library (AID 1347381);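 further: cell-free check with purified IL-1β in medium and no THP-1 cells; series mostly up to about 57 µM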
Summary of the method: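 Cell-free interference check: compounds added to medium spiked with 4 pg purified IL-1β. Anti-IL-1β acceptor beads (6 ug/mL) with 0.6 nM biotinylated antibody added for 1 h at RT, then streptavidin donor beads (24 ug/mL) for 30 min in the dark. AlphaLISA read at 680/615 nm.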

[31] = Cytotoxicity qHTS for assessment of Hepg2 cells membrane integrity screened against the NCATS CANVASS Library (AID 1347387)
Summary of the method: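 qHTS, 11-pt conc. series, 0.59 nM - 46 uM final; HepG2 2000 cells/well, overnight attachment; 5 hr compound exposure 37C/5% CO2; CytoTox-ONE, 10 min RT; fluorescence ex560/em590 = LDH from damaged membranes.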

[32] = qHTS for Activators of p53 Stress Response Pathway screened against the NCATS CANVASS Library (AID 1347388)
Summary of the method: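 p53RE-bla HCT-116 cells (4000/well) were pre-incubated for 5 h, then treated with compound (11 points) for 16 h at 37C. After 2 h with CCF4, the 460/530 nm ratio gave reporter activation; CellTiter-Glo measured viability.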

[33] = qHTS assay for small molecule disruptors of mitochondrial membrane potential screened against the NCATS CANVASS Library (AID 1347389)
Summary of the method: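 HepG2, 2,000 cells/well, attached overnight; compound 1 hr, 37C, 5% CO2; Mito-MPS dye 30 min, 37C; fluorescence 535 nm (monomer) and 590 nm (aggregate); decreased 590/535 ratio = depolarization.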

[34] = Secretion counterscreen for inhibitors of the SERCaMP assay screened against the NCATS CANVASS Library (AID 1347390);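 further: light from luciferase secreted into medium read as a measure of general secretion; series mostly up to about 77 µM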
Summary of the method: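 SH-SY5Y cells expressing constitutively secreted GLuc, 1000 cells/well, attached 4 h at 37C, then exposed to compounds (0.001 - 77 uM, 11-pnt series) for 20 h. Coelenterazine added; luminescence read to flag secretory-pathway interferers.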

[35] = qHTS for activators of Nrf2/ARE signaling pathway screened against the NCATS CANVASS Library (AID 1347391); further: nearly all actives have a fitted effect of over 60% in size
Summary of the method: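 Plate ARE-bla HepG2 cells at 2000/well and let them settle 5 h. Pin-transfer compounds in DMSO, incubate 16 h at 37C. Load CCF4 for 2 h at room temperature and read blue/green fluorescence.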

[36] = qHTS for activators of dead-cell proteases activity screened against the NCATS CANVASS Library (AID 1347392);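 further: luminescence from protease leaking out of membrane-damaged cells cleaving impermeant substrate; rising signal means more cytotoxicity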
Summary of the method: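 HepG2 cells, 2000/well, attached 18 h at 37C, then exposed to compounds (11-point qHTS) for 5 h. Dead-cell protease release read as luminescence from cell-impermeant AAF-aminoluciferin substrate after 15 min at room temperature.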

[37] = Vero-766 cells viability qHTS against the NCATS CANVASS Library: Counterscreen for Zika virus inhibition assay (AID 1347394)
Summary of the method: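 Uninfected Vero 766 (African green monkey) cells, 1000/well, attached overnight, then exposed 72 h at 37C to compounds (11-point qHTS). Viability read by CellTiter-Glo luminescence; media-only wells served as 100% inhibition.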

[38] = qHTS for inhibitors of Wild type Zika virus screened against the NCATS CANVASS Library (AID 1347396);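 further: ATP luminescence of surviving cells so rescue from viral cell killing; series mostly up to about 46 µM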
Summary of the method: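 Using ATP-based luminescence (CellTiter Glo), this screen scores rescue of Vero 766 cells from wild-type Zika killing at 72 h post-infection. Compounds are tested in a concentration series.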

[39] = Viability qHTS for inhibitors of the SERCaMP assay screened against the NCATS CANVASS Library (AID 1347400); further: series mostly up to about 92 µM; nearly all actives have a fitted effect of over 70% in size
Summary of the method: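 SH-SY5Y SERCaMP MJH297 cells, 1000/well; 4 h settle, 37C/5% CO2; pin-transferred cpds; 48 h; CellTiter-Glo lum. Pos ctrl bortezomib 0.0001 - 4.6 uM.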

[40] = Redox Reaction Profiling qHTS: Assay Interference Panel against the NCATS CANVASS Library (AID 1347401)
Summary of the method: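 Compounds in 11-point series incubated with 5 uM resazurin and 200 uM DTT in 50 mM HEPES pH 7.3, 50 mM NaCl. Resorufin fluorescence (Ex 525/Em 598) read before and after 15 min in the dark.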

Measured: Potency

Sequence of Luciferin 4-monooxygenase (Photinus pyralis) (P08659 whole entry, looked up): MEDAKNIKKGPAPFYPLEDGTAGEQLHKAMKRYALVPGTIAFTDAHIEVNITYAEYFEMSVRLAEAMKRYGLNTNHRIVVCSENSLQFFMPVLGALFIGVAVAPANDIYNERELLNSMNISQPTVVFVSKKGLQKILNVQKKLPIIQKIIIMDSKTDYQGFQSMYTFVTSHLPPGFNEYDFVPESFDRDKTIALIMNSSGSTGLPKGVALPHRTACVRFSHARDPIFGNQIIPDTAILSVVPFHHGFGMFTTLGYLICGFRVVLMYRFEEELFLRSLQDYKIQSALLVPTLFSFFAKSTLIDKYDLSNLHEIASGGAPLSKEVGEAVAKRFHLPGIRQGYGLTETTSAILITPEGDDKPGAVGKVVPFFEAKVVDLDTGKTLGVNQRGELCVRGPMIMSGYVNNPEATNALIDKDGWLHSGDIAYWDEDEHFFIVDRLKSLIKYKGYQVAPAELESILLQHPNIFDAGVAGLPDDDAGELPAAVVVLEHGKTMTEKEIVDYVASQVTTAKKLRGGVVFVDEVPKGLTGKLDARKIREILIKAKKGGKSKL
Sequence of Nuclear receptor subfamily 1 group I member 3 (Homo sapiens) (Q14994 whole entry, looked up): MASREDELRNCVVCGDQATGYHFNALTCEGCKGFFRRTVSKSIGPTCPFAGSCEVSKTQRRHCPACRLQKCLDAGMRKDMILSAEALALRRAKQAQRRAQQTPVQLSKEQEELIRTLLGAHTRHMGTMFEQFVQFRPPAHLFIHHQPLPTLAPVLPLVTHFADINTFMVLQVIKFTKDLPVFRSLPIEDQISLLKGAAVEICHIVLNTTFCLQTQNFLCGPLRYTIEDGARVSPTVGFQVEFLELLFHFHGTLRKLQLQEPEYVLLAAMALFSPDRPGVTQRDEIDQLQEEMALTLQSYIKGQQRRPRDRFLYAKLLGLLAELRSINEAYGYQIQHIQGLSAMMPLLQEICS

O=Cc1ccc2n1C[C@@]1(C[C@H](O)[C@H](O)CO1)OC2
active: [3] 13.3 µM
inactive: all other assays above
